ChEMBL document CHEMBL3988442, “University of Dundee, Small-Polar-MMV Screening Library” (2021)
Screen size: about 48,000 compounds; about 13,000 (27%) showed an effect of 50% or more. Some of the results follow.

These compounds were tested on Wolbachia pipientis (assay: Anti-Wolbachia Cell-Based Screen). Conditions: 5 µM.
Type: functional
Parameters: scale not given: in the data most compounds retested in dose-response had high values

SMILES | Percent Effect [%]
NC(=O)c1csc(C(=O)N2CCCC(n3cccn3)C2)c1 (configuration not stated) | 118.9
Cc1ccc(-c2ncc(C(=O)N3CCC[C@H](N)C3)c(O)n2)cc1 | 4.793
Cn1ncnc1-c1ccnc(NCc2ccncc2)n1 | 2.269
Cc1ccc(CN(Cc2ccccn2)C(=O)CCC2CCCN(C)C2)s1 (configuration not stated) | -9.083
CCN1CCN(c2ccc(F)cc2C(C)NCc2noc(C)n2)CC1 (configuration not stated) | 6.672
CCN(CC)CCNC(=O)CCc1c(C)nn(-c2ccc(Cl)cc2)c1C | 108.7
CCNC(=O)N1CCC2(CC1)CCn1c(-c3ccccc3)cnc12 | -10.02
COc1nc2ccn(CCc3cnccn3)c(=O)c2cc1C#N | -4.634
COc1ccc(CN2C[C@@H]3CN(Cc4cccnc4)CCO[C@@H]3C2)cc1.O=C(O)C(F)(F)F.O=C(O)C(F)(F)F.O=C(O)C(F)(F)F | 13.72
O=C(Cn1cnc(-c2cccs2)cc1=O)Nc1cccnc1 | 14.09
CC1CCCN(Cc2c(C3CC3)[nH]c3ncccc23)C1 (configuration not stated) | 97.08
O=C(O)C(F)(F)F.O=C(c1ccc2ccc(N3CCN(CC4CC4)CC3)n2c1)N1CCCO1 | -6.167
COC[C@@H]1CCC[C@@]12CN(C(=O)N1CCCC1)CCO2 | 87.5
COc1nccnc1N1CCN(Cc2cccc(F)c2)C(=O)C1 | -1.411
Cc1cc(C(=O)N2CCC(CCn3cccn3)CC2)c(C)o1 | -7.806
Cc1nn(CC(C)C)c(N(C)C)c1CNCc1ccnn1C | 113.6
COc1cc(F)c(CN2CC[C@@](O)(C3CC3)[C@H](C)C2)cc1OC | 9.055
CC[C@@H](C)[C@@H](N)C(=O)Nc1cccc(-c2cnc(N(C)CCO)nc2)c1 | 118.1
CSCc1ccc(CNCCCN2CCOCC2)o1 | 3.399

SMILES | Percent Effect [%]
Cc1nc(CCN(C)C(=O)CN2C(=O)OC[C@@H]2c2ccccc2)no1 | 2.107
O=C(Nc1ccccc1F)N(CCO)Cc1ccsc1 | -6.968
CS(=O)(=O)N1CCN2C(=O)N(C3CCOCC3)C[C@H]2C1 | -10.83
CC(=O)N1N=C(c2ccncc2)OC1C(=O)N(C)CCc1ccccc1 (configuration not stated) | 108.6
COCCN1C(=O)CC[C@@H]2[C@H]1CCN2C(=O)N(C)C | 4.27
CCS(=O)(=O)N1CCC2(CC1)CC1(CCN(CCOC)CC1)C(=O)N2C.O=C(O)C(F)(F)F | -5.19
O=C(C1CCOC1)N1CCC2(CC1)COCCN(Cc1ccncc1)C2.O=C(O)C(F)(F)F.O=C(O)C(F)(F)F (configuration not stated) | -2.392
Cc1noc(CCCC(=O)NCC(c2ccco2)N2CCCCC2)n1 (configuration not stated) | -0.8117
CC(=O)N1CCC2(CC1)CN(CC(C)C)CC21CCNC1=O.O=C(O)C(F)(F)F (configuration not stated) | -42.64
CN1CCC2(CCN(CC3CC3)CC2)C1=O.O=C(O)C(F)(F)F | -0.5297
Cc1nnsc1CN1C[C@H]2CC[C@@H]1CN(Cc1ccccc1)C2 | 2.749
O=C([C@@H]1CCO[C@@H]2CCN(CC3CC3)C[C@H]21)N1CCCC1 | -26.98
CNC(=O)[C@@]12CCC3(CCN(S(C)(=O)=O)CC3)[C@@H]1CN(C(C)=O)C2 | 110.1
Cc1cc(CN2C[C@@H](C)[C@@]3(CCN(C)C3=O)C2)oc1C.O=C(O)C(F)(F)F | 2.821
Cc1nn(-c2ccccc2)cc1C(=O)N1CCCC1c1cnn(C)c1 (configuration not stated) | 105.2
Cc1cc(C)n(CC2CCCCN2CC(=O)Nc2ccncc2)n1 (configuration not stated) | 9.261
C[C@@H]1CN(C(=O)Nc2cccc(OC(F)F)c2)CC(C(N)=O)O1 (some centres not stated) | -8.405
CC(C)NC(=O)N1CCC2(CC1)[C@@H]1CN(C(=O)N(C)C)C[C@@H]1C(=O)N2C | -31.71
CCCc1nnc(NC(C)c2ccc(F)cc2)o1 (configuration not stated) | -29.12

SMILES | Percent Effect [%]
COc1cccc(N2CCN(C(=O)C(C)Oc3ccccc3)CC2=O)c1 (configuration not stated) | 9.152
O=C(c1ccn(-c2ccc(F)cc2)n1)N(CCO)Cc1cccnc1 | 6.446
Cc1n[nH]c(C2CN(C(=O)c3ccoc3C)CCO2)n1 (configuration not stated) | -42.67
Cc1nn(C)c2c(N(C)Cc3ccco3)nc(C3CC3)nc12 | 91.93
CC(C)Nc1cc(-c2c[nH]nc2C2CCN(C(=O)C3CCC3)C2)ccn1 (configuration not stated) | 269
O=C(CCN1CCC(C(=O)c2cc(F)ccc2F)CC1)NC1CCCC1 | -34
O=C(C1CCC1)N1C(CN2CCOCC2)[C@]2(O)CC[C@H]1CC2 (some centres not stated) | 92.68
Cc1noc(CNc2ccccc2C(=O)N2CCCC(O)C2)n1 (configuration not stated) | -16.45
COc1c(CNCc2ccc(N3CCOCC3)nc2)c(C)nn1C | -5.256
CC(C)c1cnc(CN2CCCS2(=O)=O)o1 | 3.272
CCC(NC1Cc2ccccc2C1)c1ccc(S(C)(=O)=O)cc1 (configuration not stated) | 106.7
N#Cc1ccc(OC2CCN(CC(=O)NCC(F)(F)F)CC2)cc1 | 6.533
CC(C)c1nc(C2CCCN2CCS(C)(=O)=O)no1 (configuration not stated) | 108.9
COCCN(C(=O)c1cc(-c2ccc(C)s2)[nH]n1)C1CC1 | 0.109
COc1ccc2c(c1)CCN(CCC(=O)NC1CCCCC1)CC2 | -10.31
CC(C)c1noc(CN2CCN(C(=O)c3ccc(F)cc3)CC2)n1 | 109.7
COc1ccc(O[C@H]2COCCN(Cc3cccc4c3OCO4)C2)cc1 | -9.045
COc1ccc(CCC(=O)N2CCNCC2C(=O)N2CCCC2)cc1 (configuration not stated) | 99.9
CN(CCCNC(=O)c1ccc(C#N)cc1)CC(F)(F)F | -0.8138
